SMILES strings stand for the structures.

Consider 35 compounds from PubChem BioAssay.

In the assay the target is Focal adhesion kinase 1 (Homo sapiens) (UniProt Q05397). Nature of the assay: PTK2 protein binding on printed compound slides – biochemical, small-molecule microarray, 635/667 nm fluorescence, BSA, DTT, primary screen (AID 1130).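 Note: composite of spot emission at 667 nm and signal to noise over triplicate slides.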 Conditions: 635 nm fluorescence, higher = more signal.
Chain of Focal adhesion kinase 1 (Homo sapiens) (Q05397 whole entry, looked up): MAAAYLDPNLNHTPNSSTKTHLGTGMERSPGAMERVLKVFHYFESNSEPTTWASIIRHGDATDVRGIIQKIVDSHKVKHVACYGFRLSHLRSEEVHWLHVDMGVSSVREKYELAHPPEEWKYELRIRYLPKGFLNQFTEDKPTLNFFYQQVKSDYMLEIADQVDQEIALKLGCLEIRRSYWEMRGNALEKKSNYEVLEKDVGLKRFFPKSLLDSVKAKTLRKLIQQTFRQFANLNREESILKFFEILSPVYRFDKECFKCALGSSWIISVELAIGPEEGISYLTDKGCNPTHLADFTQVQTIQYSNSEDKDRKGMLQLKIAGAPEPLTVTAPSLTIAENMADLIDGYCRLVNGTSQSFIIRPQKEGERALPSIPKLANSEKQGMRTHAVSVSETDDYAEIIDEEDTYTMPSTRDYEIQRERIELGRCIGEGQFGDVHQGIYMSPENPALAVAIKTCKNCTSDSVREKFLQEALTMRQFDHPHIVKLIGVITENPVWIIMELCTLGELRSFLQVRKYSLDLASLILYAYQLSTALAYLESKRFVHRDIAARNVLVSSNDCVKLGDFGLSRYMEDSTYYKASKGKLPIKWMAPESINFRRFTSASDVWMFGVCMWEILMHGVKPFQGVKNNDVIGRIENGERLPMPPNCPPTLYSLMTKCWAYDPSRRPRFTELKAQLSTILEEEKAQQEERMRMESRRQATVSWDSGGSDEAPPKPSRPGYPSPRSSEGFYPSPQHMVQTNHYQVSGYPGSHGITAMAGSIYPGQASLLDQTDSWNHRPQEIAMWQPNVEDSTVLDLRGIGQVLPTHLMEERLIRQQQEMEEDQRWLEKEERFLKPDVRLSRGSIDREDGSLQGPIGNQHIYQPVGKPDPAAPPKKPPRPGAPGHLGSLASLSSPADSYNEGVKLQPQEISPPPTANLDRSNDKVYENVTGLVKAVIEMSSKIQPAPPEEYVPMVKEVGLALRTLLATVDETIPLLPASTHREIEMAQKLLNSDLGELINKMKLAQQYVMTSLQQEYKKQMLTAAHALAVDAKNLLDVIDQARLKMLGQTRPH
`COC(=O)c1c2oc(c1C(=O)OC)C(=O)N(Cc1ccccc1)Cc1cn(nn1)C[C@H](Cc1ccccc1)NC(=O)N[C@H](CO)CC2` displayed a composite z-score of -0.0924.

For `O=C1O[C@H](c2ccccc2)[C@H](c2ccccc2)N2[C@H]1[C@@H](C(=O)Nc1nc3ccccc3s1)[C@]1(C(=O)Nc3ccc(C#CC4(O)CCCCCC4)cc31)[C@H]2c1ccccc1OCCO`, the composite z-score stood at 0.193.

For the compound `O=C1O[C@@H](c2ccccc2)[C@@H](c2ccccc2)N2[C@@H](c3ccccc3OCCO)[C@]3(C(=O)Nc4ccc(C#CCCO)cc43)[C@@H](C(=O)N3CCCCCCC3)[C@H]12`, the composite z-score stood at 4.83.

Compound `CC(C)N1CC=CC23O[C@@H]4C=CCOC(=O)[C@@H]4[C@H]2C(=O)N(CCCO)[C@@H]3C1=O` (stereo not given in full) showed a composite z-score of 1.01.

`COc1ccc([Si](C)(C)[C@@H]2[C@@H](CC(=O)N(CCO)Cc3ccccc3)O[C@]3(C(=O)N(Cc4cccc(N5CCOC5=O)c4)c4ccccc43)[C@H]2C)cc1` came in with a composite z-score of 0.139.

On to `COC(=O)[C@@]1(Cc2ccc(F)cc2)[C@H]2c3cc(C(=O)N4CCCC4)n(CCN4CNCC4=O)c3C[C@H]2CN1C(=O)c1ccccc1`, for which the composite z-score was determined as 0.922.

`C=C[C@@H](COC(C)=O)N(C(=O)OC(C)(C)C)S(=O)(=O)c1ccc(Br)cc1` had a composite z-score of 0.233.

With `CN(C)C(=O)[C@]1(CCS(=O)(=O)c2ccccc2)N=C(c2ccc(OCCCO)cc2)O[C@@H]1c1ccccc1N=[N+]=[N-]`, the composite z-score is 1.46.

In turn, `O=C1NC(=O)C2C1C=CC(C(O)c1ccco1)N2Nc1ccccn1` (stereo not given) registered a composite z-score of -0.429.

In turn, `C=CC[C@]1(C(=O)NCCN2CCOCC2)N=C(c2ccc(OCCCO)cc2)O[C@H]1c1ccccc1CN=[N+]=[N-]` displayed a composite z-score of -0.319.

As for `CCOC(=O)C[C@H]1[C@H](OC(=O)c2ccccc2-c2ccccc2)[C@@H](NC(=O)c2ccc(-c3ccccc3)cc2)c2cc(OCCCO)ccc2N1C(=O)c1ccc2ccccc2n1`, the composite z-score is -0.0377.

As for `CCCC[C@@H](O)C1=C(COc2ccccc2)C[C@H]2C(=O)N(C)C(=O)[C@H]2[C@H]1CO`, the composite z-score was found to be 0.713.

Regarding `COCCOC(=O)N1C(=O)[C@@]2(c3cc(C#Cc4ccc(OC)cc4)ccc31)[C@H](C(=O)Nc1nc3ccccc3s1)[C@H]1C(=O)O[C@H](c3ccccc3)[C@H](c3ccccc3)N1[C@@H]2c1ccc(O)cc1`, the composite z-score is 0.0931.

`COC1OC[C@]2(C)[C@H]3C4=C(CN2C(=O)OC(C)(C)C)[C@H](C)C(CO)C(CO)C4CC[C@@H]13` (stereo not given in full) yielded a composite z-score of 1.14.

For the compound `COCCCNC(=O)[C@]1(CCS(=O)(=O)c2ccccc2)N=C(c2ccc(OCCCO)cc2)O[C@@H]1c1ccccc1N=[N+]=[N-]`, the composite z-score is -0.0436.

`CCCNC(=O)[C@@]1(c2ccc([N+](=O)[O-])cc2)CC(=O)N(C2CCCCC2)[C@@H]1c1ccc(CO)cc1`: the composite z-score is 0.548.

`[N-]=[N+]=NCc1ccccc1C[C@@]1(C(=O)N2CCOCC2)N=C(c2ccc(OCCCO)cc2)O[C@@H]1c1ccccc1` showed a composite z-score of 0.406.

`NC(N)=NCCCn1cc(CNC(=O)[C@@H](N)Cc2ccccc2)nn1` registered a composite z-score of -0.242.

Turning to `COC(=O)[C@@]1(Cc2ccc(OC)cc2)[C@H]2c3cc(C(=O)N(C)C)n(CCO)c3C[C@H]2CN1C(=O)c1ccccc1`, the composite z-score stood at 1.45.

As to `COCCCNC(=O)[C@@]1(Cc2ccccc2CN=[N+]=[N-])N=C(c2ccc(OCCCO)cc2)O[C@H]1c1ccccc1`, the composite z-score came to 0.895.

Compound `C=C[C@@H](OC)[C@H](OC(=O)Nc1ccc(SC)cc1)c1ccc(O)c(F)c1` returned a composite z-score of 0.566.

Compound `CCCCCCCCCCC(O)C1C=CC2C(=O)N(C)C(=O)C2N1Nc1ccc([N+](=O)[O-])cc1[N+](=O)[O-]` (stereo not given) had a composite z-score of 0.851.

On to `O=C(NCc1ccccc1)[C@@H]1c2ccccc2C(=O)N(Cc2ccccc2C(F)(F)F)[C@H]1c1ccc(CO)cc1`, for which the composite z-score amounted to 0.0179.

The compound `COCCOC(=O)N1C(=O)[C@@]2(c3cc(C#CCCO)ccc31)[C@H](C(=O)Nc1nc3ccccc3s1)[C@H]1C(=O)O[C@H](c3ccccc3)[C@H](c3ccccc3)N1[C@@H]2c1ccccc1OCCO` returned a composite z-score of 0.764.

In turn, `COCCOC(=O)N1C(=O)[C@@]2(c3cc(C#CCC(C(=O)OC)C(=O)OC)ccc31)[C@H](C(=O)N1CCc3cc(OC)c(OC)cc3C1)[C@H]1C(=O)O[C@H](c3ccccc3)[C@H](c3ccccc3)N1[C@@H]2c1ccc(OCCO)cc1` came in with a composite z-score of 0.497.

`COc1ccc(CCNC(=O)[C@@]2(Sc3ccc(C)cc3)CC(=O)N(C3Cc4ccccc4C3)[C@@H]2c2ccc(CO)cc2)cc1` gave a composite z-score of 1.54.

In turn, `CC1=C([C@H](O)CCc2ccccc2)[C@H](CO)[C@@H]2C(=O)N(C)C(=O)[C@@H]2C1` gave a composite z-score of 0.332.

In turn, `COc1ccccc1CN1C(=O)c2ccccc2[C@@]2(Cc3ccccc3N(CC(F)(F)F)C2=O)[C@@H]1c1ccc(CO)cc1` gave a composite z-score of 0.205.

`CC(C)(C)OC(=O)CC[C@]1(C(=O)NCc2ccccc2)N=C(c2ccc(OCCCO)cc2)O[C@H]1c1ccccc1CN=[N+]=[N-]` gave a composite z-score of -0.221.

Compound `O=C(NCC(F)(F)F)[C@@H]1c2ccccc2C(=O)N(Cc2ccc(OC(F)(F)F)cc2)[C@H]1c1ccc(CO)cc1` came in with a composite z-score of 0.518.

Turning to `COc1ccc([Si](C)(C)[C@H]2[C@H](CCn3cc([C@H](O)c4ccccc4)nn3)O[C@@]3(C(=O)N(Cc4ccc(N5C(=O)c6cccc7cccc5c67)cc4)c4ccccc43)[C@@H]2C)cc1`, the composite z-score is -0.254.

Turning to `CCCCCCc1nc(C2CC2)cc2c1[Si](C(C)C)(C(C)C)O[C@H]2c1ccccc1`, the composite z-score is 0.0181.

The compound `COc1cc2c(cc1OC)CN(C(=O)[C@@H]1[C@H]3C(=O)O[C@H](c4ccccc4)[C@H](c4ccccc4)N3[C@H](c3ccc(OCCO)cc3)[C@@]13C(=O)Nc1ccccc13)CC2` displayed a composite z-score of 0.164.

Turning to `CCOC(=O)C[C@H]1[C@H](OC(=O)c2ccc(C(=O)c3ccccc3)cc2)[C@@H](NC(=O)Cc2ccc(OC)cc2)c2cc(OCCCO)ccc2N1C(=O)c1ccccc1`, the composite z-score is 0.15.

The compound `Cc1cc(C)c(C(O)C2C=CC3C(=O)NC(=O)C3N2Nc2ccc(Cl)cc2Cl)c(C)c1` (stereo not given) came in with a composite z-score of 0.941.
